Sampled rows, rich in hits. Any-hit rate of the full collection: about 4.7%.
D1 antag = human D1 dopamine receptor antagonism. P21728. HEK293 TREx D1 cells, calcium flux, dopamine EC80; hits give low values. activity change, negative = inhibition, % at 10 µM. 360,000 compounds, 3.2% hits. AID 504652; in the data active = activity change below about -30%
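HEK293 T-REx cells expressing inducible, force-coupled D1 receptor; no-wash Ca dye, 30–90 min RT. Cmpd → 180 s read at 1 Hz → EC80 DA → 180 s read.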
D1 PAM = potentiators of human D1 dopamine receptor | P21728 | AID 504651 | potentiation, % at 10 µM | HEK293 TREx D1 cells, calcium flux, dopamine EC20 potentiation | 360,000 compounds, 0.036% hits; in the data active = potentiation above about 30%
TRHR PAM = allosterically enhances the human TRH receptor. AID 493056. enhancement, % at 2 µM. TRHR cells, fluo-8 calcium fluorescence, EC20 TRH enhancement. 360,000 compounds, 0.66% hits. P34981; in the data active = enhancement above about 30%
Target sequence (P34981 whole entry, looked up): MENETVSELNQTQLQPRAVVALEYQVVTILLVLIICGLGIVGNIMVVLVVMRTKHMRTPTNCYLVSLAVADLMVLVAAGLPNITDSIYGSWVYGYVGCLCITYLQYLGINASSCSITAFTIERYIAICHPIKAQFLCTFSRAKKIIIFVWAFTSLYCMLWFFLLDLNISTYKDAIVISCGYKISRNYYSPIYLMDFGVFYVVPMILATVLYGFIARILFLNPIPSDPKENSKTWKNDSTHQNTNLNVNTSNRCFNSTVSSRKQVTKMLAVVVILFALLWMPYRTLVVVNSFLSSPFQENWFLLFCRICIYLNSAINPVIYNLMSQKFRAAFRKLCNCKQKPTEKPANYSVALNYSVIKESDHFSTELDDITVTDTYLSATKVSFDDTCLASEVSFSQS
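Enhancer read-out: after compound pinning and an initial kinetic agonist-mode read, an EC20 of TRH (10 nM final) was injected and fluo-8 calcium signal (Ex 480/Em 530) followed at 1 s/cycle for 100 cycles in TRHR-expressing cells.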
TRHR agonist = agonists of human TRH receptor; P34981; TRHR cells, calcium flux fluo-8, FDSS agonist mode; activation, % at 2 µM; 360,000 compounds, 0.18% hits
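TRHR-expressing cells loaded with fluo-8 calcium dye; 23 nL library compound pin-transferred, kinetic FDSS fluorescence (Ex 480/Em 530) recorded about 180 s for agonist-induced calcium release, before a 10 nM TRH EC20 addition for potentiator mode.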
D1 agonist = activates the human D1 dopamine receptor; P21728; 360,000 compounds, 1% hits; HEK293 T-REx D1 cells, calcium flux, agonist mode; activation, % at 2 µM
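Inducible HEK293 T-REx D1 cells, force-coupled to calcium signalling, were plated at 4000 cells/well with tetracycline and held overnight at 30 C. After no-wash calcium dye loading, compound-evoked calcium rise over 180 s flagged agonists.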
Large screens that a line does not name were inactive. Rule as the data show it, unless noted: active = activation above about 30%; inactive = the rest.

CCc1nnc(NC(=O)C2=NN(C3CCS(=O)(=O)C3)C(=O)CC2)s1 (stereo not given)	none
CC(C)c1ccc(CN(C(=O)c2cccs2)C2CCS(=O)(=O)C2)cc1 (stereo not given)	none
CCc1cc(=O)oc2cc(O[C@@H]3O[C@H](CO)[C@@H](O)[C@H](O)[C@H]3O)c(Cl)cc12	TRHR PAM 33
CCOc1ccc(CCNC(=O)c2[nH]c3cc(OC)ccc3c2Sc2ccccc2)cc1OCC	none
N#Cc1c(Cl)nc(SCc2ccccc2)nc1-c1ccccc1	D1 antag -32
CCC(=O)c1ccc(N2CCN(C(=O)c3ccccc3F)CC2)c(F)c1	D1 agonist 38
S=C(NCc1ccc(Cl)cc1Cl)Nc1ccccc1	D1 antag -31.1
COc1ccc(C(CNC(=O)c2ccccc2C)N2CCCC2)cc1 (stereo not given)	none
COc1ccc(CCN(C)CCCN2CC(c3ccccc3)CC2=O)cc1OC (stereo not given)	D1 antag -39
Cc1nccn1CC(=O)c1ccc(O)c(O)c1	none (no result: D1 antag)
CCC(=O)NNC(=O)CCC(=O)Nc1ccccc1	none
Cc1onc(-c2ccccc2)c1C(=O)N/N=C/c1cn(C)c2ccccc12	none
CC1CCN(CCNC(=O)CCS(=O)(=O)c2ccc(Br)cc2)CC1	D1 antag -42.9
CCN1C(=NCc2ccccc2)N[C@@H](c2ccccc2)[C@H](C(=O)OC)[C@H]1C	none
CCCC1=NN2C(=N)/C(=C\c3ccc(SCc4ccco4)o3)C(=O)N=C2S1	D1 agonist 63
O=C1Nc2ccccc2/C1=C/c1ccccc1Cl	none
CCCCNC(=O)CNC(=S)N(CCCN1CCOCC1)Cc1cccs1	none
CCC(=O)c1ccc(OCC(O)CNCc2ccc(F)cc2)cc1 (stereo not given)	none
CC1CCN(CCn2c(=S)[nH]c3cc4c(cc3c2=O)OCO4)CC1	none
O=c1cc(-c2ccccc2)n2c(SCc3ccc(Br)cc3)nnc2[nH]1	none (no result: D1 antag)
CCOC(=O)c1c(NC(=O)/C=C/c2ccc(C)cc2)sc(C(C)=O)c1C	D1 antag -32
CC1CCN(CCCCOc2ccc(C(=O)c3ccccc3)cc2)CC1	none
COc1ccc(S(=O)(=O)NCCc2sc(C)nc2C)cc1F	none
COc1cc(Cl)c(C)cc1NC(=O)CN1C(=O)C2CCCCC2C1=O (stereo not given)	none
COc1ccccc1N1CCN(S(=O)(=O)c2cn(C)c(=O)n(C)c2=O)CC1	D1 antag -36
Cc1nn(-c2cccc(Cl)c2)c2c1C(c1cccnc1)C(C#N)=C(N)O2 (stereo not given)	D1 antag -36
COc1ccc(Cn2c(=O)[nH]c3cc(C(=O)N4CCN(Cc5ccccc5)CC4)ccc3c2=O)cc1	none
COc1ccc(-n2ncc3c2ncn2nc(-c4ccc(Cl)cc4Cl)nc32)cc1	none
CSCC[C@@H](C(=O)NCCCCCCCCCCC(=O)N1CCNCC1)n1cc(CCO)nn1	D1 antag -36
COc1cc(C(=O)Nc2ccc(S(=O)(=O)Nc3cc(C)on3)cc2)cc(OC)c1OC	D1 antag -79
O=C(c1ccccc1)N1N=C(C(F)(F)F)CC1(O)c1ccccc1 (stereo not given)	TRHR PAM 38.1
O=C(CCc1c[nH]c2ccccc12)N=Nc1c(O)[nH]c2ccccc12	D1 antag -44
Cc1ccccc1-c1noc(-c2ccccc2OCC(=O)Nc2ccccc2[N+](=O)[O-])n1	D1 antag -63
COc1ccc(SCC(=O)c2cc(C)c(OC(=S)N(C)C)c(C)c2)cc1	D1 antag -35
CCCC1=NN2C(=N)/C(=C\c3ccc(OCCOc4ccc(NC(C)=O)cc4)c(OC)c3)C(=O)N=C2S1	TRHR PAM 31
COc1cccc(C(=O)Nc2c(C(=O)N3CCN(c4ccc(F)cc4)CC3)oc3ccccc23)c1	none
C#CCOCCOCCOCCNc1nc(N2CCN(C(=O)CCCCCCCCCCNC(=O)[C@H]([C@@H](C)CC)n3cc(CCCCN=C(N)N)nn3)CC2)nc(N2CCN(C(=O)CCCCCCCCCCNC(=O)[C@H](CCCN=C(N)N)n3cc(C[C@@H](C)CC)nn3)CC2)n1	none
CCc1cccc(NC(=O)c2ccc3c(c2)c(C)c(C)n3Cc2ccc(F)cc2)c1	none
Cc1ccc(N2CCN(C(=O)c3cc4cc5ccc(C)cc5nc4s3)CC2C)cc1 (stereo not given)	none
Nc1c(C(=O)c2ccccc2)sc2snc(SCC(=O)c3ccccc3)c12	D1 agonist 108
O=C(c1ccccc1)c1cnc[nH]1	TRHR PAM 30
CCn1cc([N+](=O)[O-])c(C(=O)Nc2ccc3c(c2)OCCO3)n1	D1 antag -75
CC(=O)c1ccc(S(=O)(=O)NC2CC(=O)N(c3ccc(C)c(C)c3)C2)cc1 (stereo not given)	D1 antag -31
O=C(Nc1ccc(S(=O)(=O)Nc2nccs2)cc1)c1cccc(F)c1	D1 antag -47
COc1cc(NS(=O)(=O)c2ccc(-c3cc(C)no3)cc2)cc(OC)c1	none
Cc1ccccc1OCC(O)CN1CCC(C)CC1 (stereo not given)	none
CC(NC(=O)c1ccc(Br)cc1Br)c1ccccc1 (stereo not given)	none
COc1ccc(C(OC(=O)c2ccco2)C(=O)NC(C)(C)C)cc1 (stereo not given)	none
Cc1ccc(-c2nnn(CC(=O)N(CCN3CCOCC3)C(C(=O)NC(C)(C)C)c3ccc(C)o3)n2)cc1 (stereo not given)	TRHR PAM 37
Cc1ccccc1-c1noc(-c2ccc(NC3CCCC3)c([N+](=O)[O-])c2)n1	none
c1csc(-c2ccc3ccccc3n2)c1	none
O=C(CSc1nc2ccccc2c(=O)n1-c1ccccc1Cl)NCC1CCCO1 (stereo not given)	none
O=S(=O)(NCCc1cn(S(=O)(=O)c2ccccc2)c2ccccc12)c1ccccc1	none
COc1cccc([C@@H]2CC=C(C(=O)O)[C@H](c3cccc(Cl)c3)N2S(=O)(=O)c2ccc(C)cc2)c1	none
O=C1C=C(c2cccc3c2sc2ccccc23)C[C@@H](c2ccc(F)cc2)C1	none (no result: D1 antag)
CSc1ncccc1C(=O)NCC(c1cccs1)N1CCOCC1 (stereo not given)	D1 antag -80
O=S(=O)(c1ccc(S(=O)(=O)N2CCC3(CC2)OCCO3)cc1)N1CCCC1	none
CCOC(=O)Cn1c(C(=O)OCC)cc2sccc21	D1 antag -30
Cc1ccc(C)c2sc(NC(=O)CN3C(=O)CCC3=O)nc12	D1 antag -45
O=C(Nc1cccc([N+](=O)[O-])c1)C1C2CCCCC21 (stereo not given)	none
O=C(NCCO)C(=O)c1c(-c2ccccc2)cc2ccccn12	D1 antag -31
O=C(CSc1n[nH]c(-c2ccccn2)n1)Nc1ccccc1	none
Cc1ccc(S(=O)(=O)c2c(N)n(CCN3CCOCC3)c3nc4ccccc4nc23)cc1C	none
Cc1nn(-c2ccccc2)c(-n2cccc2)c1C(=O)NCCCN1CCN(c2ccccc2F)CC1	D1 antag -33
Cc1c(C)n(Cc2ccccc2)c2ncnc(Cl)c12	none
CC(NC(=O)c1c2c(nc3ccccc13)C(=O)N(C1CCCCC1)C2)c1ccccc1 (stereo not given)	none
O=C1CCc2cc(S(=O)(=O)Nc3ccccc3Cl)ccc2N1	none

Assay outcomes from PubChem.
